Records with an inconclusive call do not appear. Entries that show only a call come without a potency. Values without a mark were called inactive. The source made the active and inactive calls. Calls follow the shape of the dose curve; as a rule, active = well fitted curve in the direction sought with a large enough effect; inconclusive = small, poorly fitted or top-dose-only effect, or another doubt; inactive = no such curve, though single readings can be large; an effect the other way counts as inactive or inconclusive.
Tests used:
[1] = target: Cellular tumor antigen p53 (Homo sapiens) (UniProt P04637); assay: Primary qHTS for small molecule compounds that upregulate eGFP-tagged delta133p53alpha (in N-terminal) cells. (AID 2060322); settings: NCI-H358 eGFP-delta133p53alpha fluorescence, 24 h; activation: hits give high values; also: nearly all actives have a fitted effect of over 75% in size; also: potency is read from the fitted curve at half-maximal effect; as to activation: series mostly up to about 56 µM
Sequence of Cellular tumor antigen p53 (Homo sapiens) (P04637 whole entry, looked up): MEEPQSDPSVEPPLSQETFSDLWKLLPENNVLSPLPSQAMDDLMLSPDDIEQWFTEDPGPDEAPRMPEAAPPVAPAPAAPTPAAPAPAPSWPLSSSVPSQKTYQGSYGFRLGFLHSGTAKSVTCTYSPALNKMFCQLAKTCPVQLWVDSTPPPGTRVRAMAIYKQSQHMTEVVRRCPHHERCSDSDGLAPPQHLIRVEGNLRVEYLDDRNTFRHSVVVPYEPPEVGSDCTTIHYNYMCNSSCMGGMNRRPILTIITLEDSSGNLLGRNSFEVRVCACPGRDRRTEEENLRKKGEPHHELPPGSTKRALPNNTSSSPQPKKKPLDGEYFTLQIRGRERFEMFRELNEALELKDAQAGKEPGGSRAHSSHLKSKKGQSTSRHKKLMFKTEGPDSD
Outline: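 NCI-H358 cells pre-induced 24 h with 10 ng/ml doxycycline to express N-terminal eGFP-delta133p53alpha, then dosed 24 h at 37C without doxycycline; fixed, Hoechst-stained, GFP intensity by laser scanning cytometry, normalized to DMSO (0%) and 57.5 uM 5-azacytidine (100%).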

[2] = target: Aldehyde dehydrogenase, mitochondrial (Homo sapiens) (UniProt P05091); assay: qHTS for Inhibitors of the Aldehyde Dehydrogenase Family (ALDH2) Primary screen (AID 2061308); also: nearly all actives have a fitted effect of over 55% in size
[3] = target: Retinaldehyde dehydrogenase 3 (Homo sapiens) (UniProt P47895); assay: qHTS for Inhibitors of the Aldehyde Dehydrogenase Family (ALDH1A3) Primary screen (AID 2061315)

SMILES | activation [1] [%] | Potency [2] | Potency [3] | Potency [1] | activity change, negative = inhibition [2] | activity change, negative = inhibition [3]
CC(=O)N[C@H]1[C@H](O[C@H]2CC[C@]3(C)C4CC=C5[C@@H]6CC(C)(C)CC[C@]6(C(=O)O)[C@H](O)C[C@@]5(C)[C@]4(C)CC[C@H]3C2(C)C)O[C@H](CO)[C@@H](O)[C@@H]1O (stereo partly drawn) | 9.82 | inactive | inactive | – | – | –
CC1(CO)CC2C(O)C(=O)C3(CO)CC3(C)C2C1 (stereo not drawn) | -2.29 | inactive | inactive | – | – | –
C/C=C(/C=C(C)/C=C/C=C/C=C(\C)C(=O)C12OC1C(O)(CCO)NC2=O)C(=O)OC (stereo not drawn) | -13.7 | inactive | inactive | – | – | –
C=C(C)C(=O)O[C@H]1[C@H]2C(=C)C(=O)O[C@@H]2C[C@@H](C)/C=C\C(=O)[C@](C)(O)[C@@H]1OC(C)=O | – | inactive | inactive | 4.65 µM (active) | – | –
CC1(C)OC(=O)C(OCC2CC2)=C1c1ccc(S(C)(=O)=O)cc1 | -2.33 | inactive | inactive | – | – | –
Cc1cccc(N(C)C(=S)Oc2ccc3c(c2)CCC3)c1 | -3 | inactive | inactive | – | – | –
CC(C)=CC/C=C(/C)[C@H]1CC[C@]2(C)[C@@H]1[C@H](O)CC1[C@@]3(C)CC[C@H](O)C(C)(C)[C@@H]3[C@@H](O[C@@H]3O[C@H](CO)[C@@H](O)[C@H](O)[C@H]3O[C@@H]3O[C@@H](C)[C@H](O)[C@@H](O)[C@H]3O)C[C@]12C (stereo partly drawn) | -7.63 | inactive | inactive | – | – | –
O=C(/C=C/c1ccc(O)cc1)OC1[C@H](O)CC(O)(C(=O)O)C[C@H]1O (stereo partly drawn) | -0.763 | inactive | inactive | – | – | –
C=CC(C)(O)CC/C=C(\C)C(=O)OC1C(O)C(CO)OC(OC(=O)C23CCC(C)(C)CC2C2=CCC4C5(C)CCC(OC6OC(COC7OCC(OC(C)=O)C(O)C7OC7OC(COC(C)=O)C(O)C(O)C7OC(C)=O)C(O)C(O)C6OC6OCC(O)C(O)C6O)C(C)(C)C5CCC4(C)C2(C)C(O)C3O)C1OC1OCC(OC2OCC(O)C(OC3OCC(O)C(O)C3O)C2O)C(O)C1O (stereo not drawn) | -12.2 | – | – | – | 11.4% [at 11.2 µM] | 12.6% [at 11.2 µM]
CCN1C(C)(C)CC(Oc2ccc(C(=O)Nc3ccc(NC(=O)Nc4cc(C(C)(C)C)on4)cc3)nc2)CC1(C)C | – | inactive | inactive | 21.3 µM (active) | – | –
C=C1Cc2c(Cl)cc3[nH]c4c5c3c2[C@@]2(O)[C@@H]1C[C@@H]2C(C)(C)O[C@H]5C1CC[C@@]2(O)[C@@]35O[C@@H]3[C@H]3OC(C)(C)[C@H]3O[C@H]5CC[C@]2(C)[C@@]41C (stereo partly drawn) | -14.5 | inactive | inactive | – | – | –
O=S(=O)(Nc1ccc(C(O)(C(F)(F)F)C(F)(F)F)cc1)c1cccs1 | -12.3 | inactive | inactive | – | – | –
C/C=C(\C)C(=O)O[C@H]1C[C@](C)(O)[C@H]2CC=C(C)[C@H]2[C@@H]2OC(=O)[C@H](C)[C@H]21 | -15.2 | inactive | inactive | – | – | –
O=C(O)c1cccc(CN2C(=O)/C(=C(\c3ccccc3)c3ccc(Cl)cc3)c3ccccc32)c1 | -4.46 | inactive | inactive | – | – | –
COc1ccc2nccc(C(=O)CC[C@@H]3CCN(CC#Cc4cc(F)cc(F)c4F)C[C@@H]3C(=O)O)c2c1 | 7.64 | inactive | inactive | – | – | –
CC(=O)OC(C)(C)/C=C/C(=O)[C@](C)(O)[C@H]1C(O)C[C@@]2(C)[C@@H]3CC=C4[C@@H](C=C(O[C@@H]5O[C@H](CO)[C@@H](O)[C@H](O)[C@H]5O)C(=O)C4(C)C)[C@]3(C)C(=O)C[C@]12C (stereo partly drawn) | 22.3 | inactive | inactive | – | – | –
CC(C)S(=O)(=O)NC[C@H](C)c1ccc(NC(=O)c2cc(F)cc(F)c2)cc1 | -15 | inactive | inactive | – | – | –
OC[C@@]1(O)CO[C@H](OC[C@H]2O[C@@H](OC(CCCCc3ccc(O)cc3)CCc3ccc(O)cc3)[C@H](O)[C@@H](O)[C@@H]2O)[C@@H]1O (stereo partly drawn) | -1.53 | inactive | inactive | – | – | –
C#Cc1cnc2[nH]c(=O)n(C(CC)CC)c2n1 | -4.77 | inactive | inactive | – | – | –
COc1c2c(c(CO)c3c1C(=O)OC3)OC1(C)CCC3(O)C(C)(C)OC(=O)CCC3(C)C1C2 (stereo not drawn) | -16 | inactive | inactive | – | – | –
CCNC(=O)Nc1ccc(-c2nc3c(c(N4CCOC[C@@H]4C)n2)CCN(c2ncccn2)C3)cc1 | -14.3 | inactive | inactive | – | – | –
